# Reference: PubChem BioAssay AID2732 (Emory University Molecular Libraries Screening Center, 2010)
# Among all 220,000 compounds or so, about 8,200 (3.7%) were called active.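 Rule for the calls: active = compounds that reduced the stress-induced luciferase reporter signal by more than about 70% of percent inhibition (limit read from the data); inactive = the rest.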 The sample as a whole holds a higher share of actives than the screen did.
# Assay: inhibitors of CHOP promoter induction, primary screen, cell-based, unfolded protein response, luciferase reporter (AID 2732);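 note: 0% = tunicamycin plus vehicle and 100% = wells without tunicamycin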
# Settings: CHO-K1 CHOP-promoter luciferase, tunicamycin-induced, 15-18 h; at 10 µM; hits give high values
row,SMILES,inhibition
1,c1ccc2c(NC3C4CC5CC(C4)CC3C5)nc(N3CCOCC3)nc2c1 (stereo unspecified),83.1% (active)
2,O=C(Cn1cnc2c(nnn2Cc2ccc(F)cc2)c1=O)NCc1ccc2c(c1)OCO2,37.3% (inactive)
3,CCCn1c(C(O)c2ccc(OCC)cc2)nc2ccccc21 (stereo unspecified),19% (inactive)
4,CC(C)Cc1nc(Cl)c(C#N)c2c1CCC2,17.9% (inactive)
5,O=C(NCc1cccnc1)c1ccc(CS(=O)(=O)c2ccc(Br)cc2)o1,61.7% (inactive)
6,Cc1cc(C)cc(NS(=O)(=O)c2ccc(Oc3ncc(C(F)(F)F)cc3Cl)cc2)c1,90.3% (active)
7,COc1ccc(C(=O)/C=C/Nc2ccccn2)cc1,73.5% (active)
8,Cn1nccc1NC(=O)Nc1ccc(OC(F)(F)F)cc1,0.64% (inactive)
9,CC(C)(C)c1ccc(/C=C2\Oc3c(ccc(O)c3CN3CCN(CCO)CC3)C2=O)cc1,-15.1% (inactive)
10,CCOc1ccccc1C(=O)NCCCn1ccnc1,-4.75% (inactive)
11,CC1(C)CCSC(/C=C/c2ccccc2)=N1,-147% (inactive)
12,CC(C)OP(=O)(OC(C)C)C(Nc1ccccc1)c1cccc([N+](=O)[O-])c1 (stereo unspecified),-8.06% (inactive)
13,CCOC(=O)c1c(C2CC2)csc1NC(=O)CSCc1c(C)noc1C,50.5% (inactive)
14,Cc1nn(Cc2ccc(Cl)cc2)c(Cl)c1/C=N/NC(=O)c1cccnc1,-12.2% (inactive)
15,CC(C)C(c1nnnn1CCc1ccccc1)N1CCN(C(=O)c2ccco2)CC1 (stereo unspecified),-7.76% (inactive)
16,Cc1ccc(C(=O)NNc2ncnc3ccccc23)cc1,3.67% (inactive)
17,O=C(CCCN1C(=O)/C(=C/c2ccco2)SC1=S)Nc1ccccc1,32.2% (inactive)
18,Cc1ccc(N2NC(=O)/C(=C/C=C/c3ccco3)C2=O)cc1C,5.23% (inactive)
19,COc1ccc(C(=O)CN2C(=O)NC(C)(c3ccc(C)cc3)C2=O)cc1OC (stereo unspecified),15.7% (inactive)
20,COc1ccc(-c2noc(-c3cccc(OC)c3OC)n2)cc1OC,19% (inactive)
21,CCc1ccc(NC(=O)CS(=O)CC(=O)NCCCc2ccccc2)cc1 (stereo unspecified),75.9% (active)
22,COC(C[C@@H](O)[C@H](C)[C@H](O)COCc1ccccc1)OC,0.72% (inactive)
23,O=C(NNC(=O)c1cnccc1C(F)(F)F)c1ccc(Cl)cc1,-0.67% (inactive)
24,CCCC(=O)NC(Nc1ccccc1OC)C(Cl)(Cl)Cl (stereo unspecified),21.3% (inactive)

row,SMILES,inhibition
1,N#Cc1c(NCCO)ccc([N+](=O)[O-])c1NCCO,14.8% (inactive)
2,CCOC(=O)Cn1c(-c2cccnc2Cl)nc2ccccc21,-1.12% (inactive)
3,C/C(=N/NC(=O)c1ccc(NC(=O)c2ccc(F)cc2)cc1)c1ccccc1,52% (inactive)
4,COc1ccc2[nH]cc(/C=C(/C#N)S(=O)(=O)c3ccccc3)c2c1,70.3% (active)
5,CCCCCCCN=C(C)c1ccccc1O,-7.28% (inactive)
6,COc1ccc(/C=N/NC(=O)c2ccccc2)cc1OS(=O)(=O)c1ccccc1,7.47% (inactive)
7,Oc1ccc2ccccc2c1N=Nc1nccs1,-57.9% (inactive)
8,CCNC(=O)CCc1nc(-c2ccc(C(C)(C)C)cc2)no1,91% (active)
9,COc1ccccc1N1CCN(C(=O)CSc2ncnc3c2cnn3-c2ccc(C)c(C)c2)CC1,-4.74% (inactive)
10,CCOC(=O)c1c(C)oc(C)c(C(=O)OCC)c1=O,1.84% (inactive)
11,O=C(Nc1nnc(SCc2c(Cl)cccc2Cl)s1)C1CCCO1 (stereo unspecified),18.8% (inactive)
12,C=CCOC(=O)C1=C(C)NC(C)=C(C(=O)OCC=C)C1c1cccs1,86.8% (active)
13,Oc1[nH]c2ccc(Br)cc2c1N=Nc1nn[nH]n1,-5.13% (inactive)
14,CSC1=NCCN1C(=O)Cc1cccc2ccccc12,13.7% (inactive)
15,CCN1CCN(C(c2cccnc2)c2cc(Cl)c3cccnc3c2O)CC1 (stereo unspecified),-101% (inactive)
16,CCOc1cc(NC(=O)c2ccccn2)c(OCC)cc1NC(=O)c1ccc(OC)cc1,-5.86% (inactive)
17,Cc1cc2nnc(SCC(=O)N3CCN(c4ccccc4)CC3)n2c(N)n1,23.7% (inactive)
18,CCOc1ccc2nc(Nc3nc4ccc(NC(C)=O)cc4s3)sc2c1,106% (active)
19,COc1ccc2c(c1)C(C)=CC(C)(C)N2C(=O)Nc1ccccc1,7.45% (inactive)
20,Cc1nn(-c2ccccc2)c(=O)c2noc(C)c12,1.49% (inactive)
21,Cc1onc(-c2c(Cl)cccc2Cl)c1C(=O)NNC(=O)c1c(-c2c(Cl)cccc2Cl)noc1C,-2.75% (inactive)
22,COc1ccc(/C=C2\SC(=N)N(c3ccc(F)cc3)C2=O)cc1,38.3% (inactive)
23,Cc1nc(Cl)c(C#N)c2c1CCCC2,18.3% (inactive)
24,Cc1ccc(-c2noc(CCC(N)=O)n2)cc1,10.7% (inactive)

row,SMILES,inhibition
1,CCOC(=O)c1nnn2c1nc(N1CCN(c3ccccc3)CC1)c1ccccc12,4.43% (inactive)
2,Cc1n[nH]c(=S)n1/N=C/c1ccc(Br)o1,14.2% (inactive)
3,COc1ccc(CCNS(=O)(=O)c2cccc3cccnc23)cc1OC,0.78% (inactive)
4,COc1cc(C(F)(F)F)c(C(=O)N(C)c2ccc(Cl)cc2)cn1,13.6% (inactive)
5,COc1cc(C=O)ccc1Oc1nnnn1-c1ccccc1,4.01% (inactive)
6,COc1ccc(Cn2c(O)c(/C=C3/C=CC=N3)c(=O)[nH]c2=O)cc1,1.57% (inactive)
7,Cc1ccc(/C=N/NC(=O)COc2ccccc2-c2ccccc2)cc1,90.4% (active)
8,FC(F)(F)c1cc(-c2cccs2)nc(NCc2ccco2)n1,52.2% (inactive)
9,C=CCn1c(C)cc(C2=NNC(=NCC)SC2)c1C,105% (active)
10,CC(C)(C)NC(=O)NC(=O)COC(=O)C1(C)CC1(Cl)Cl (stereo unspecified),6.38% (inactive)
11,Cc1cccc(-c2noc(-c3ccc(F)cc3)n2)c1,12% (inactive)
12,CCn1c(SCC(=O)Nc2ccccc2F)nc2c(c1=O)SC(C)C2 (stereo unspecified),-15.6% (inactive)
13,CCc1cc(C(=O)OC)c(NC(=O)CC2Sc3ccc(C(F)(F)F)cc3NC2=O)s1 (stereo unspecified),72.2% (active)
14,Cc1ccc(NC(=O)Nc2ccccc2)c(Br)c1,38.2% (inactive)
15,Cc1ccsc1/C=N/NC(=O)Cc1cc(=O)[nH][nH]1,10.3% (inactive)
16,CCn1c(SCC(=O)N/N=C/c2ccccc2OCC(=O)O)nnc1-c1ccc(C(C)(C)C)cc1,4.75% (inactive)
17,COC(=O)CN1C(C)=Nc2ccc(Br)cc2C1c1ccccc1 (stereo unspecified),-10.6% (inactive)
18,NC(=O)c1sc2nc3c(c(-c4ccccc4)c2c1N)CCC3,70.9% (active)
19,Cc1nnc(SCc2ccc(C(=O)c3ccc(Cl)cc3)o2)n1-c1ccccc1,24.9% (inactive)
20,CC(=O)N1CCC(N(C(=O)Nc2ccc(Cl)cc2)C(C)C)CC1,15.3% (inactive)
21,CSc1sc(C(=O)NC(=O)NCc2cccnc2)c(C)c1-c1ccon1,28.4% (inactive)
22,CC1=NN(C(=O)c2ccccc2Br)C(O)(c2cccnc2)C1 (stereo unspecified),-24.4% (inactive)
23,C=CCNC(=O)c1sc(SC)cc1-c1ccc(Cl)cc1,72.1% (active)
24,O=C(CCl)Nc1cccc(CP(=O)(c2ccccc2)c2ccccc2)c1,-134% (inactive)

row,SMILES,inhibition
1,N#CC1=C(N)Oc2c(ccc3cccnc23)C1c1ccncc1 (stereo unspecified),-1.42% (inactive)
2,COc1ccc(CCNC(=O)/C(C#N)=C2\N=C(NC(=O)c3cccs3)c3ccccc32)cc1,81.3% (active)
3,Cc1cc(=O)[nH]c(S)c1C#N,2.71% (inactive)
4,O=C(O)/C=C/c1ccc2c(c1)OCCO2,-23.6% (inactive)
5,Cc1c(CCC(=O)O)c(=O)oc2cc3occ(-c4ccccc4)c3cc12,37.1% (inactive)
6,O=C(Oc1ccc(-c2nc(-c3ccccn3)no2)cc1)c1ccccc1,83.7% (active)
7,CN1CCN(c2ccc(CNS(=O)(=O)c3cccc(F)c3)cc2)CC1,9.01% (inactive)
8,COc1ccc(NS(=O)(=O)c2ccc(N3CCOCC3)c(NC(=O)c3ccccc3Br)c2)cc1,-3.53% (inactive)
9,CCN(CC)CC(=O)c1c[nH]c2ccc(OC)cc12,-4.19% (inactive)
10,COc1ccc(CCN2C(=O)c3[nH]nc(-c4ccccc4O)c3C2c2ccc(C)cc2)cc1OC (stereo unspecified),75.2% (active)
11,FC(F)(F)c1ccc(-n2cn[nH]c2=S)cc1,9.71% (inactive)
12,CC(=O)Nc1nc2ccccc2n1Cc1ccc(C)cc1,-14.1% (inactive)
13,CCOC(=O)C1CCCN(C(=O)CN(c2ccc(OC)cc2)S(=O)(=O)c2c(C)noc2C)C1 (stereo unspecified),10.8% (inactive)
14,Cc1cc(NC(=O)/C=C/C(=O)N(c2ccccc2C)C(C(=O)NC2CCCC2)c2ccc(F)cc2)no1 (stereo unspecified),87.6% (active)
15,C=C1CCN([C@H](C(=O)NCc2cc(OC)c(OC)c(OC)c2)C(C)C)S(=O)(=O)c2ccccc21,-3.31% (inactive)
16,CCCCc1nc(NCc2ccccc2)c(C#N)c2c1CCCC2,54.3% (inactive)
17,COc1ccc(CCNC(=O)C(=O)NCC2CCNCC2)cc1OC,-6.48% (inactive)
18,Cn1nnc(NC(=S)NC(=O)c2ccccc2)n1,17.2% (inactive)
19,CCC(C)c1ccc(O)c(/C=N/O)c1 (stereo unspecified),71.8% (active)
20,Fc1ccc(N2CCN(Cc3cnc(Oc4ccc(Br)cc4)s3)CC2)cc1,21% (inactive)
21,Cc1ccc(NC(=O)c2nc[nH]c2C(=O)N[C@@H](CCCCNC(=O)OC(C)(C)C)C(=O)OC(C)(C)C)cc1,60.9% (inactive)
22,COc1ccc(S(=O)(=O)N2CCCC2)c(C)c1C,31.7% (inactive)
23,CS(=O)(=O)n1nc(-c2ccco2)nc1N,42.4% (inactive)
24,CC(NC(=S)Nc1ccccc1)C(c1cccs1)N1CCOCC1 (stereo unspecified),-3.16% (inactive)
